Measured values published in PubChem BioAssay (NCI).
This is part of a sample that, as a whole, favours compounds with a hit. Of some 83,000 tested, about 20% had one in any assay.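 The test compound was applied at a single concentration to cells in 96-well plates for 48 hours, and percent growth was recorded.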 A number with no mark means an inactive call. Calls of active or inactive are those of the source. The calls were made as follows: active = growth percent below 10; inactive = the rest.

Experiments:
Experiment in all cases: NCI-60 one-dose screen, 48 h (100 = growth as untreated, 0 = no growth, -100 = all killed)
Details in all cases: 10 µM unless noted
NCI-H23 lung = system: NCI-H23 lung
NCI-H226 lung = system: NCI-H226 lung
NCI-H322M lung = system: NCI-H322M lung
HOP-62 NSCLC = system: HOP-62 NSCLC
NCI-H460 lung = system: NCI-H460 lung
HOP-92 NSCLC = system: HOP-92 NSCLC
NCI-H522 lung = system: NCI-H522 lung
A549/ATCC NSCLC = system: A549/ATCC NSCLC
786-0 renal = system: 786-0 renal
COLO 205 colon = system: COLO 205 colon
DU-145 prostate = system: DU-145 prostate
K-562 leukemia = system: K-562 leukemia
MALME-3M melanoma = system: MALME-3M melanoma
MDA-MB-231 breast = system: MDA-MB-231 breast
RXF 393 renal = system: RXF 393 renal
SF-268 CNS = system: SF-268 CNS
SF-295 CNS = system: SF-295 CNS
SF-539 CNS = system: SF-539 CNS
UACC-257 melanoma = system: UACC-257 melanoma
M14 melanoma = system: M14 melanoma

Row | SMILES | growth (NCI-H23 lung) | growth (NCI-H226 lung) | growth (NCI-H322M lung) | growth (HOP-62 NSCLC) | growth (NCI-H460 lung) | growth (HOP-92 NSCLC) | growth (NCI-H522 lung) | growth (A549/ATCC NSCLC) | growth (786-0 renal) | growth (COLO 205 colon) | growth (DU-145 prostate) | growth (K-562 leukemia) | growth (MALME-3M melanoma) | growth (MDA-MB-231 breast) | growth (RXF 393 renal) | growth (SF-268 CNS) | growth (SF-295 CNS) | growth (SF-539 CNS) | growth (UACC-257 melanoma) | growth (M14 melanoma)
1 | CC[C@H](C)[C@H](NC(=O)c1cnccn1)C(=O)N(C)[C@H](C[C@@H](OC(C)=O)c1nc(C(=O)N[C@@H](Cc2ccccc2)C[C@H](C)C(=O)OC)cs1)C(C)C | 26.2% | 33.6% | 46.3% | 17.6% | 8.2% (active) | 16.9% | -24.6% (active) | 19.2% | 24.2% | -20.3% (active) | 6.92% (active) | 5.13% (active) | 69.6% | -4.71% (active) | 17.4% | 19.4% | -5.89% (active) | -21.9% (active) | 44.3% | -5.51% (active)
2 | Nc1ccc2c(c1)Cc1cc(N)ccc1-2 | 92.3% | 91.4% | 90% | 87.1% | 93.1% | 76.5% | 92.8% | 84.3% | 105% | 90% | 107% | 112% | 85.7% | 75.6% | 87.9% | 95.4% | 100% | 96.8% | 91.3% | 92.7%
3 | Oc1cc(N2CC2)c(O)cc1N1CC1 | -37.9% (active) | -16.4% (active) | 20.4% | -12.8% (active) | -14.6% (active) | 5.86% (active) | -74.7% (active) | -1.9% (active) | 22.3% | -72.7% (active) | 9.43% (active) | 17.1% | -89.6% (active) | 96.9% | -78% (active) | 7.87% (active) | 15.9% | -12% (active) | -47.1% (active) | -50.4% (active)
4 | CCN(CC)CCn1c(=O)n(C)c2ccccc21 | 97.4% | 102% | 106% | 107% | 106% | 93.7% | 108% | 105% | 111% | 109% | 109% | 103% | 103% | 119% | 106% | 101% | 111% | 98.1% | 97.5% | 108%
5 | COc1ccc2c(c1)c(-c1nc(-c3cn(C)c4ncccc34)cs1)cn2CCCCN1CCOCC1 | 78.4% | 70.1% | 65.9% | 30.9% | -31.9% (active) | 47.9% | 3.68% (active) | 48.3% | -71.7% (active) | -91.7% (active) | 46.8% | -41% (active) | -59.5% (active) | 5.75% (active) | 0.734% (active) | 52.8% | -48.5% (active) | 30.8% | 63.5% | -66.9% (active)
6 | O=Cc1cn(Cc2ccccc2)c2ccccc12 | 80.1% | 28.2% | 86% | 65.8% | 20.9% | 74.4% | 121% | 76.6% | 87.6% | 15.4% | 108% | 53.3% | 127% | 92.7% | 67.6% | 104% | 99.5% | 95.1% | 37.8% | 117%
7 | C[C@]12CCC(=O)C[C@@H]1CC[C@@H]1[C@@H]2CC[C@]2(C)[C@@H](OC(=O)N(CCCl)N=O)CC[C@@H]12 | 29.5% | 45.8% | 49.3% | 23.9% | -64% (active) | -8.11% (active) | 22.3% | 28.2% | 14.2% | 31.8% | -53.4% (active) | 10.7% | 57.2% | 69.6% | 32.7% | 12.7% | -29.6% (active) | -28.5% (active) | 57.5% | 17.7%
8 | CC1(C)N(Nc2ccccc2)C(=O)C2CCCN21 (stereo not given) | 97.2% | 84.6% | 87.4% | 76.1% | 99.8% | 52.7% | 53.2% | 79.4% | 33.4% | 104% | 16.8% | 8.29% (active) | 84.2% | 89.6% | 116% | 39.5% | 84.5% | 89.3% | 89.2% | 10% (active)
9 | COc1ccc(N(CC(=O)NCCC[Te]c2ccccc2)C(=O)c2ccccc2)cc1 | 0.588% (active) | 52.7% | 4.82% (active) | 15.8% | -1.52% (active) | -9.19% (active) | -9.72% (active) | 2.78% (active) | 75.3% | 89.2% | 66.6% | 56.1% | 129% | 14.2% | 133% | 39.2% | -7.61% (active) | 31.4% | 95.4% | 32.1%
10 | O=C1CN2CCC1CC2 | 101% | 96.8% | 99.3% | 93.5% | 115% | 106% | 90.3% | 92.7% | 88.9% | 116% | 103% | 93.9% | 102% | 108% | 111% | 99% | 99.9% | 97.8% | 109% | 104%
11 | CO/N=C1\CC[C@]2(C)[C@H]3CC[C@]4(C)C(=O)CC[C@H]4[C@@H]3C[C@@H]3SC(N)=N[C@@]32C1 | 99.4% | 107% | 105% | 112% | 98.9% | 105% | 94.9% | 101% | 98% | 111% | 87.9% | 70.7% | 94% | 101% | 104% | 93.5% | 99.1% | 100% | 101% | 86%
12 | C[N+]1(C)CCCC1c1cccnc1 (stereo not given) | 101% | 98.3% | 104% | 101% | 108% | 88.9% | 102% | 95.9% | 91% | 109% | 110% | 99.3% | 92.1% | 109% | 102% | 108% | 100% | 107% | 96.9% | 97.5%
13 | C[C@H](O)CCC(=O)c1ccoc1 | 99.7% | 99.2% | 106% | 108% | 105% | 111% | 99.5% | 97% | 106% | 116% | 100% | 96.5% | 106% | 108% | 99.4% | 98.9% | 107% | 102% | 99.5% | 108%
14 | C=C[Se]CC(=O)/C=C/c1ccccc1 | 70.1% | 98% | 6% (active) | 13% | 12.8% | 104% | 89.2% | 32.3% | 102% | 109% | 87.5% | 93.9% | 97.5% | 94.3% | 114% | 94.8% | 3.93% (active) | 95.2% | 92.7% | 73.5%
15 | C[C@]12CCc3nc(-c4ccc(O)c(O)c4)sc3C1=CC[C@@H]1[C@@H]2CC[C@]2(C)C(=O)CC[C@@H]12 | 69% | 65% | 80% | 80.8% | 93.8% | 56.3% | 8.61% (active) | 61.2% | 75.3% | 55.4% | 75.3% | 56% | 62.9% | 56% | 91.2% | 81.5% | 104% | 56.4% | 91.4% | 63.1%
